Inconclusive results are not listed. Calls of active or inactive are those of the source. Calls come from the whole dose curve; as a rule, active = well fitted cell-killing curve with a large enough effect; inconclusive = small, poorly fitted or top-dose-only effect, or effect the other way; inactive = no such curve, though single readings can be large or run the other way.
% is set by controls: 0 for no effect and ±100 for the full control effect; potency is the fitted concentration of half-maximal effect.

The test system of the test is Tov-21-G. Nature of the test: Confirmatory qHTS for gynecologic anti-cancer compounds from libraries of approved drugs and bioactive compounds. Note: nearly all actives have a fitted effect of over 55% in size. The note with it: gynecologic cancer cell panel viability, ATPlite luminescence, 48 h; series mostly up to 57.7 µM; activity change, negative = viability loss: at the top concentration. An excerpt: National Center for Advancing Translational Sciences [NCATS] Assay Overview: Chemotherapeutic drug responses vary from cancer to cancer and from patient to patient. These variations could be caused by a number of factors including patient genomic background, tumor mutations, tumor heterogeneity, and aspects of drug treatment. Chemotherapeutic drug resistance is also a common issue and can lead to ineffective treatment and patient death. Here we have profiled the cell killing effects of thousands of compounds to characterize the responses in three gynecological cancers, identify cancer-selective compounds, and understand the diversity of responses to these compounds from pan-cancer suppressors to single cell line selective compounds. In this assay, we screened a 7,914 compound drug library that included approved drug and bioactive compounds in six ovarian, three cervical, and two placental cancer cell lines using the ATPlite assay for cell viability. ATPlite is a luminescence based assay reliant on the conversion of a luciferase substrate to light in the presence of ATP. As a cytotoxic compound will suppress growth and decrease the number of cells, the concentration of ATP will decrease, and less light signal will be detected in the well. Hits were selected from the primary screen for follow-up confirmation. For the confirmation screens, the ovarian cancer cell lines included CAOV-3, SK-OV-3, SW 626, ES-2, PA-1, and TOV-21G. The cervical cancer cell lines included HeLa, Ca Ski, and C-33 A. The placental cancer cell lines included JEG-3 and JAR. HEK 293T cells were used as the control cell line to determine the selectivity index. The ATPlite assay was used to determine the IC50 values.
Assay Protocol Summary: 1,000 cells in 4 uL of media were dispensed into white, solid bottom 1536-well plates using a Multidrop Combi (Thermo Scientific). The Assay plates were incubated for 16 hours at 37 C with 5% CO2 in assay plates, followed by the addition of 23 nL of DMSO or drug dissolved in DMSO. . Each compound was assayed in 11 concentrations (1:3 dilution) from 57.5 uM to 0.977 nM, using the automated Wako 1536 Pin Tool workstation and incubated at 37 C with 5% CO2 48 hours. 4 uL of ATPlite, the ATP monitoring reagent, was then added to the each well of the assay plates using the Multidrop Combi reagent dispenser followed by incubation for 15 minutes at room temperature. The resulting luminescence was measured using the ViewLux plate reader.
Take `Cc1cc(Nc2cc(N3CCN(C)CC3)nc(/C=C/c3ccccc3)n2)n[nH]1`: the Potency was 1720 nM (active).

As to `CC(C)n1c(/C=C/[C@@H](O)C[C@@H](O)CC(=O)O)c(-c2ccc(F)cc2)c2ccccc21`, the “activity change, negative = viability loss” value was -20.4% (inactive).

For the compound `CC(=O)c1cnc2ccc(-c3cc(Cl)c(O)c(Cl)c3)nc2c1NC1CCC(CN(C)C)CC1` (stereo not given), the Potency is 559 nM (active). In the case of `CC(C)C[C@H](NC(=O)[C@H](CCc1ccccc1)NC(=O)CN1CCOCC1)C(=O)N[C@@H](Cc1ccccc1)C(=O)N[C@@H](CC(C)C)C(=O)[C@@]1(C)CO1`, the Potency is 2170 nM (active). Consider `CC[C@]1(O)C[C@H]2CN(CCc3c([nH]c4ccccc34)[C@@](C(=O)OC)(c3cc4c(cc3OC)N(C=O)[C@H]3[C@@](O)(C(=O)OC)[C@H](OC(C)=O)[C@]5(CC)C=CCN6CC[C@]43[C@@H]65)C2)C1`, for which the Potency was 611 nM (active). On to `C[C@]12CCC(=O)C=C1CC[C@@H]1[C@@H]2[C@@H](O)C[C@@]2(C)[C@H]1CC[C@]2(O)C(=O)CO`, for which the “activity change, negative = viability loss” value is 12% (inactive).

With `CCN1CCN(Cc2ccc(-c3cc4c(NC(C)c5ccccc5)ncnc4[nH]3)cc2)CC1` (stereo not given), the Potency is 1720 nM (active).

As for `COc1ccccc1N1CCN(CC(O)COc2cccc3ccccc23)CC1` (stereo not given), the “activity change, negative = viability loss” value was 18.9% (inactive). As to `CC1=C(CO)C(=O)O[C@@H]([C@@H](C)[C@H]2CC[C@H]3[C@@H]4C[C@H]5O[C@]56[C@@H](O)C=CC(=O)[C@]6(C)[C@H]4CC[C@]23C)C1`, the Potency is 3350 nM (active). Still for that read-out and setting: the figure for `CCn1c(-c2nonc2N)nc2c(C#CC(C)(C)O)ncc(OCC3CCCNC3)c21` (stereo not given) is 30.6 nM (active); for `CCS(=O)(=O)c1cccc(-c2cc(C(=O)NC3CCN(C)CC3)c(C)c3[nH]c4ncc(C)cc4c23)c1` it is 1500 nM (active); for `Cn1c(=O)c(F)c(Nc2ccc(I)cc2F)c2c(=O)n(CC(O)CO)cnc21` (stereo not given) it is 2730 nM (active). Consider `Cc1ccc(C(=O)Nc2cccc(C(F)(F)F)c2)cc1-c1ccc2nc(NCCN3CCOCC3)ncc2c1`, for which the Potency is 4850 nM (active). Regarding `NC(=O)Nc1cc(-c2cccc(F)c2)sc1C(=O)NC1CCCNC1` (stereo not given), the Potency is 3430 nM (active).

`CN(C[C@@H]1COCCO1)S(=O)(=O)Nc1ccc2ccc3ncc(-c4cnn(C)c4)cc3c(=O)c2c1`: the Potency is 17200 nM (active). Take `Fc1cc(-c2cccc3ncc(-c4cnn(C5CCNCC5)c4)nc23)cc(F)c1CN1CCOCC1`: the Potency was 12200 nM (active). Turning to `CC1(C)[C@@H](O)CC[C@]2(C)[C@H]3C(=O)C=C4[C@@H]5C[C@@](C)(C(=O)O)CC[C@]5(C)CC[C@@]4(C)[C@]3(C)CC[C@@H]12`, the “activity change, negative = viability loss” value was 17.3% (inactive).

In the case of `Cc1csc(NC(=O)c2sc3nc4c(c(C(F)(F)F)c3c2N)CCC4)n1`, the Potency is 1930 nM (active).

On to `c1cc(N[C@@H]2CCNC2)nc(-c2cnc3ccc(-c4cn[nH]c4)cn23)c1`, for which the Potency is 2430 nM (active). With `Cc1cnc(Nc2ccc(OCCN3CCCC3)cc2)nc1Nc1cccc(S(=O)(=O)NC(C)(C)C)c1`, the Potency was 1720 nM (active). Same read-out and setting: the figure for `CN(C)C1CCN(C(=O)c2ccc(NC(=O)Nc3nc(N4CCOCC4)nc(N4CCOCC4)n3)cc2)CC1` is 172 nM (active). In the case of `Nc1nc(=S)c2[nH]cnc2[nH]1`, the “activity change, negative = viability loss” value was 31.8% (inactive). Consider `CCc1nc(C(N)=O)c(Nc2ccc(N3CCC(N4CCN(C)CC4)CC3)c(OC)c2)nc1NC1CCOCC1`, for which the Potency was 2670 nM (active). The same measure, in the same setting: for `CC(C)CC(=O)Nc1n[nH]c2c1CN(C(=O)C1CCN(C)CC1)C2(C)C` the value was 3850 nM (active); for `CN(C)CCC(CSc1ccccc1)Nc1ccc(S(=O)(=O)NC(=O)c2ccc(N3CCN(Cc4ccccc4-c4ccc(Cl)cc4)CC3)cc2)cc1[N+](=O)[O-]` (stereo not given), 13700 nM (active).

In the case of `CNC(=O)CN1CCC(Oc2cc3c(Nc4cccc(Cl)c4F)ncnc3cc2OC)CC1`, the Potency was 7690 nM (active).

Consider `CCc1cccc(CC)c1NC(=O)N1Cc2[nH]nc(NC(=O)c3ccc(N4CCN(C)CC4)cc3)c2C1`, for which the Potency is 2730 nM (active). As for `CCC1=CC2CN(C1)Cc1c([nH]c3ccccc13)[C@@](C(=O)OC)(c1cc3c(cc1OC)N(C)[C@H]1[C@@](O)(C(=O)OC)[C@H](OC(C)=O)[C@]4(CC)C=CCN5CC[C@]31[C@@H]54)C2` (stereo not given in full), the Potency was 2370 nM (active).

As for `CC(C)C[C@H](NC(=O)[C@@H](NC(=O)c1cccc(-c2ccccc2)n1)[C@@H](C)O)B(O)O`, the Potency was 1720 nM (active). The same measure, in the same setting: for `CC(=O)NCC(=O)N1C2CCC1c1cc(Nc3ncc(C(F)(F)F)c(NC4CCC4)n3)ccc12` (stereo not given) the value was 3060 nM (active); for `CCN(CC)CCNC(=O)c1c(C)[nH]c(/C=C2\C(=O)Nc3ccc(F)cc32)c1C`, 11200 nM (active).

Consider `CCOc1cc2ncc(C#N)c(Nc3ccc(F)c(Cl)c3)c2cc1NC(=O)/C=C/CN(C)C`, for which the Potency is 2170 nM (active). On the same count and under the same terms, for `Cc1ccc(C(N)=O)cc1Nc1nccc(-c2cn(C(C)C)c3cnccc23)n1` the value was 9680 nM (active); for `CN(C)C/C=C/C(=O)Nc1cc2c(Nc3ccc(F)c(Cl)c3)ncnc2cc1OC1CCOC1` (stereo not given), 3430 nM (active). As to `CN[C@@H](C)C(=O)N[C@H]1CN(C(=O)CC(C)C)CC[C@H]2CC[C@@H](C(=O)NC(c3ccccc3)c3ccccc3)N2C1=O`, the Potency was 21700 nM (active). With `CC(=O)OC12COC1CC(O)C1(C)C(=O)C(O)C3=C(C)C(OC(=O)C(O)C(NC(=O)OC(C)(C)C)c4ccccc4)CC(O)(C(OC(=O)c4ccccc4)C21)C3(C)C` (stereo not given), the “activity change, negative = viability loss” value is -6.62% (inactive). In the case of `Cc1cc(SCc2sc(-c3ccc(C(F)(F)F)cc3)nc2C)ccc1OCC(=O)O`, the “activity change, negative = viability loss” value was 1.34% (inactive). As to `COCCOc1nc(-c2ccc(Cl)c(Cl)c2)n(-c2ccc(NC(=O)CCl)cc2)n1`, the Potency is 1720 nM (active).

For `Cc1ccn(-c2ccc(-c3ncco3)cc2)c(=O)c1-c1ccc2nc(N)ncc2c1`, the Potency is 6110 nM (active). Turning to `CC[C@@]1(O)C(=O)OCc2c1cc1n(c2=O)Cc2cc3c(CN(C)C)c(O)ccc3nc2-1`, the Potency was 5440 nM (active).

These data come from PubChem BioAssay AID1345085 (National Center for Advancing Translational Sciences (NCATS), 2018).
